Our source for the inhibition values is PubChem BioAssay.

Molecules are shown by their SMILES. A number with no mark means an inactive call. Activity calls are given as the source filed them.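 Rule for the calls: active = inhibition at or above 50% relative to wild type and mutant plate controls; inactive = inhibition below 50%.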

The assay is described as follows: loss of swimming-algae plug formation – whole organism, Chlamydomonas reinhardtii, WT vs cilia-less mutant, absorbance, 96-well, primary screen (AID 463189).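 Note: 0% = wild type cc124 cells in DMSO and 100% = ciliumless bld1 mutant cells.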 As to conditions: Chlamydomonas reinhardtii gravitaxis, OD600 absorbance, 2 days; at 10 µM; active compounds read high.
Consider `Nn1nnc2ccccc21`, for which the inhibition was 1.8%. Then `O=C1C(SCCO)=C(SCCO)C(=O)c2ccccc21`, with 152% (active); and `O=C(O)CCC(NC(=O)c1ccccc1C(=O)O)C(=O)O` (stereo not drawn), with 1.62%; and `C#CCN(C)CCCOc1ccc(Cl)cc1Cl`, with 24.1%.

In the case of `CCCCCCCCCCCCCCCC(=O)NCCO`, the inhibition is 8.85%. With `O=C(OCCN1CCOCC1)C1(c2ccccc2)CCCCC1` the figure was 2.35%; with `CCCN(CCc1ccccc1)C1CCc2c(O)cccc2C1` (stereo not drawn), 5.13%; with `Nc1nc2ccc(Cl)cc2c2nc(-c3ccco3)nn12`, 1.54%. Then `CN(C)C(=O)C(CCN1CCC(O)(c2ccc(Cl)cc2)CC1)(c1ccccc1)c1ccccc1`, with -2.62%; and `CCn1ccnc1CC1COc2ccccc2O1` (stereo not drawn), with 5.81%. Then `N=C(N)SCCc1ccc(CCSC(=N)N)cc1`, with 9.2%; and `Nc1nc2c(ncn2COC(CO)CO)c(=O)[nH]1`, with 3.53%. As to `CCCCCCCCCC(=O)NC(CN1CCOCC1)[C@H](O)c1ccccc1` (stereo partly drawn), the inhibition is -8.57%. For `Oc1cc2c(cc1O)CN(C(=S)NCCc1ccc(Cl)cc1)CCC2`, the inhibition was 23.4%. With `COc1cccc2c1[C@@H]1CN(CCCCn3c(=O)[nH]c4c(sc5ncc(-c6ccccc6)nc54)c3=O)C[C@@H]1CO2` the figure was 4.24%; with `COc1ccccc1CNCCCCCCNCCCCCCCCNCCCCCCNCc1ccccc1OC`, 126% (active). With `CC(C)(C)c1onc(OCP(=O)(O)O)c1CC(N)C(=O)O` (stereo not drawn) the figure was 9%; with `NC(=O)c1cnccn1`, 1.54%.
